Data: PubChem BioAssay AID1159580 (chemical genetic matrix, 2015)
Among all 5,500 compounds or so, about 2,000 (36%) were called active. Another 18% or so got no clear call; they are omitted. Rule as the data show it: active = normalized growth mostly below about 0.91 (no sharp cut-off); inconclusive = no clear call, values can overlap the other calls; inactive = mostly above about 0.92. Some of the results follow.

Experiment: chemical genetic growth profiling, strain panel (AID 1159580);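 also: tested at 20 µM; growth read once vehicle control cultures reached saturation at 30 °C; 1 = growth at the plate median or of vehicle wells; lower values mean less growth of the strain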
Conditions: S. cerevisiae deletion strains, growth OD

Measured: normalized growth

CCN1CCC[C@H]1CNC(=O)c1cc(S(N)(=O)=O)ccc1OC
inactive: locus YAL013W, strain DEP1, active compounds read low 1.02 | locus YAL040C, strain CLN3, active compounds read low 1.07 | locus YCL061C, strain MRC1 (second series), active compounds read low 1.01 | locus YDR150W, strain NUM1, active compounds read low 1.01 | locus YDR363W, strain ESC2, active compounds read low 1.03 | locus YER002W, strain NOP16, active compounds read low 1.02 | locus YGR078C, strain PAC10, active compounds read low 1.02 | locus YGR229C, strain SMI1, active compounds read low 1.02 | locus YMR307W, strain GAS1, active compounds read low 0.997 | locus YNL128W, strain TEP1, active compounds read low 0.995 | locus YNL153C, strain GIM3, active compounds read low 1.02 | locus YNL175C, strain NOP13, active compounds read low 1 | locus YNL197C, strain WHI3, active compounds read low 1.01 | locus YNL224C, strain SQS1, active compounds read low 1.01 | locus YOR083W, strain WHI5 (second series), active compounds read low 1.01 | locus YPL055C, strain LGE1, active compounds read low 1.01
